Source: PubChem
This is a sample that favours compounds with a hit; in the whole collection about 12% have one here.
PLK1 PBD block: qHTS for Inhibitors of PLK1-PDB (polo-like kinase 1 - polo-box domain): Primary Screen | Serine/threonine-protein kinase PLK1 (Homo sapiens), P53350 | Plk1 PBD binding of FITC phosphopeptide, fluorescence polarization | Potency, µM, without a hit: max response, negative = inhibition, hits mostly inhibitors | 2.8% of 360,000 active | AID 720504, 2013; further: series mostly up to about 57 µM; nearly all actives have a fitted effect of over 65% in size
Target sequence (P53350 whole entry, looked up, the tested form may be a part): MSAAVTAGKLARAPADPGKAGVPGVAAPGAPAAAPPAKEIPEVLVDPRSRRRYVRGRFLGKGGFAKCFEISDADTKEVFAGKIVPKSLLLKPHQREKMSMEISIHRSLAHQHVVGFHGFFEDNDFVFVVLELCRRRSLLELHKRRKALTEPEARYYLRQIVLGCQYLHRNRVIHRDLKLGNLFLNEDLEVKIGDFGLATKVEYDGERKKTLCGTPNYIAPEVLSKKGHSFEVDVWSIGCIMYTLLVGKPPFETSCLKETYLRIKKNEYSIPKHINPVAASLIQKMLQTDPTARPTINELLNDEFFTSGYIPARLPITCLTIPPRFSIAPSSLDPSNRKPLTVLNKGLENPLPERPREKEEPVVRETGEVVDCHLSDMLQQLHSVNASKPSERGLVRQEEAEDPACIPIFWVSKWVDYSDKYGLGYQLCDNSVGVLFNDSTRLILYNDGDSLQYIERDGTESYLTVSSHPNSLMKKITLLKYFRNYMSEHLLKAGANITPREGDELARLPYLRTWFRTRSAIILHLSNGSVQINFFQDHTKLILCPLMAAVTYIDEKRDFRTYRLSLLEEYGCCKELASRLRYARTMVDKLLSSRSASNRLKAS
RORgamma inh: qHTS for inhibitors of ROR gamma transcriptional activity; Drosophila S2 Gal4-RORgamma UAS-luciferase reporter, 20 h; AID 2551, 2010; 5.4% of 310,000 active; Potency, µM (top dose mostly 53.6 µM), inactives show at the highest dose activity change, negative = inhibition, actives largely listed as inhibitors; further: nearly all actives have a fitted effect of over 60% in size
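Read-out: Photinus luciferase luminescence; inhibitors lower reporter signal. Insect Schneider cells with Gal4-ROR gamma fusion under metallothionein promoter, UAS reporter; 700 uM final copper sulfate induction, 20 hr, ambient temperature.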
Sfp PPTase inh: qHTS Assay for Inhibitors of Bacillus subtilis Sfp phosphopantetheinyl transferase (PPTase); Potency, µM, for the others: largest response in the series, negative = inhibition, hits mostly inhibitors; 3.5% of 310,000 active; AID 1490, 2009; Biochemical Sfp PPTase activity, qHTS;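 further: the enzyme is Sfp with the accession as filed and its product quenches rhodamine fluorescence; 0% = enzyme reaction without inhibitor and -100% = no enzyme wells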
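With Hepes-Na pH 7.6 buffer containing 10 mM MgCl2, Sfp (15 nM) modified BHQ-2-YbbR (12.5 uM) using rhodamine-CoA (5 uM). Two reads 30 minutes apart at 525/598 nm yielded each well's rate.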
ALDH1A1 inh: qHTS Assay for Inhibitors of Aldehyde Dehydrogenase 1 (ALDH1A1). 7.3% of 220,000 active. AID 1030, 2008. Aldehyde dehydrogenase 1A1 (Homo sapiens), P00352. Purified ALDH1A1, NADH fluorescence, propionaldehyde substrate. Potency, µM (doses to about 75.3 µM), without a hit: top-dose activity, negative = inhibition, usual class: inhibitors; active means well fitted inhibition curve with a large enough effect, not every such curve was filed as active; inconclusive means small, poorly fitted or top-dose-only effect, or another doubt; inactive means no such curve, though single readings can be large or run the other way;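 further: plate controls were no enzyme wells and a reference inhibitor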
Gal4-VP16 FLuc: VP16 counterscreen qHTS for inhibitors of ROR gamma transcriptional activity; Drosophila S2 Gal4-VP16 UAS-luciferase, luminescence, 20 h; Potency, µM (doses to about 53.6 µM), without a hit: at the highest dose activity, negative = inhibition, most hits filed as inhibitors; 3.5% of 310,000 active;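 further: Gal4-VP16 expression switched on by copper sulfate through the metallothionein promoter; nearly all actives have a fitted effect of over 50% in size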
* = called active by the depositor; ? = inconclusive; / = not tested or not shown; [ ] = another dose, or the depositor's remark. Unless noted, the call rests on the fitted dose curve; in most records, active means well fitted curve in the direction sought with a large enough effect; inconclusive means small, poorly fitted or top-dose-only effect, or another doubt; inactive means no such curve, though single readings can be large; an effect the other way counts as inactive or inconclusive. Unless noted, on the % scale 0 is the no-effect control and ±100 the full control effect; potency means the concentration at half of the fitted maximal effect.

SMILES | PLK1 PBD block | RORgamma inh | Sfp PPTase inh | ALDH1A1 inh | Gal4-VP16 FLuc
CC1(C)OC(=O)C(=CNC(Cc2c[nH]c3ccccc23)C(=O)O)C(=O)O1 (centres undefined) | 1% | 0% | 9% | 25µM* | 3%
O=C(c1cc(C(F)(F)F)cc(C(F)(F)F)c1)N1CCC2(CC1)CN(c1ccccc1)C2 | / | -1% | 12% | -7% | 6%
O=C(Nc1ccc2c(c1)OCCO2)C1c2ccccc2OCC(=O)N1Cc1cccnc1 (centres undefined) | -4% | / | / | / | /
CCOc1cccc(-c2c(C(=O)N/N=C/c3ccco3)nnn2-c2nonc2N)c1 | -6% | 11µM* | 7% | / | 25µM*
O=[N+]([O-])c1ccc(N2CCN(C(=S)Nc3ccccc3)CC2)cc1 | -6% | -4% | -5% | 1.4µM* | -3%
CCCCN(C(=O)C1CCCC1)c1c(N)n(CCC)c(=O)[nH]c1=O | -5% | / | / | / | /
O=C(NCc1ccccc1Cl)c1ccc(CSc2nc3ccncc3[nH]2)cc1 | -3% | ? | 17% | / | -5%
C=CCn1c(=O)[nH]c2cc(C(=O)N3CC=C(c4ccccc4)CC3)ccc2c1=O | -9% | 10% | -15% | -1% | -2%
O=C(CSc1n[nH]c(-c2cccs2)n1)N1CCCc2ccccc21 | -8% | ? | 11% | -3% | 1%
O=C1NCCCC2c3cc(O)c4ccccc4c3OC12N1CCCCC1 (centres undefined) | / | 10µM* | 20µM* | ? | ?
C=C(C#N)C(=O)OCC | / | 13% | / | 8.9µM* | -3%
O=S1(=O)CCN2C=Nc3sc4c(c3C2=N1)CCCC4 | -2% | 36% | 12% | 8.9µM* | 1%
O=C(NC(=S)N1CCN(c2ccc([N+](=O)[O-])cc2)CC1)c1ccccc1F | -5% | 0.56µM* | 15% | 25µM* | 1µM*
COc1cc2c(cc1OC)CN(CCC(=O)c1ccc(Br)cc1)CC2 | 4.7µM* | 11µM* | -8% | 0.2µM* | ?
c1ccc(-c2ccc(-c3cnc4n3CCCCC4)cc2)cc1 | -8% | 6.3µM* | -3% | ? | 11µM*
COc1ccc(OC)c(NC(=O)CC2C(=O)NCCN2C(=O)c2ccccc2)c1 (centres undefined) | -7% | -13% | 11% | / | -14%
Fc1cccc(/C=N/NC(=S)Nc2ccccc2Cl)c1 | 4% | 0.71µM* | 19% | -4% | 1µM*
COc1ccc(CC(=O)OC(C)C(=O)NCc2ccc3c(c2)OCO3)cc1OC (centres undefined) | 5% | / | / | / | /
Cc1cccc(-n2ncc3c(NCc4cccs4)ncnc32)c1 | -2% | ? | 9% | ? | ?
CN(C)CCCN1C(=O)c2cccc3c([N+](=O)[O-])ccc(c23)C1=O | ? | 1.4µM* | -48% | ? | 1.1µM*
NC(=O)CC(NSc1ccccc1[N+](=O)[O-])C(=O)O (centres undefined) | 3.8µM* | 6% | 50µM* | ? | -3%
CC1Cc2nc(SCC(=O)N3CCN(c4ccccc4)CC3)n(C)c(=O)c2S1 (centres undefined) | -6% | 25% | 8% | -2% | 4%
COc1ccc(OC)c(N=C(C)C2=C(O)COC2=O)c1 | 2% | -34% | 0% | 0% | -3%
CC(=O)Oc1cc2c(cc1Cl)C(c1cccs1)CC1(CC(C)(C)NC(=S)N1)O2 (centres undefined) | -6% | 10µM* | 0% | 1% | ?
O=C(NN1CCOCC1)c1ccc(Br)s1 | -13% | -22% | 9% | 4% | 0%
SMILES | PLK1 PBD block | RORgamma inh | Sfp PPTase inh | ALDH1A1 inh | Gal4-VP16 FLuc
O=C(NC(=S)NCc1ccco1)c1ccc(Br)cc1 | -6% | 14µM* | 1% | / | 16µM*
COc1ccc(/C=c2\s/c(=C/C(=O)c3ccc(C)cc3)[nH]c2=O)cc1OC | 40% | 13µM* | -4% | 4% | ?
COc1ccc(OCCNC(=S)Nc2cccc3ccccc23)cc1 | -4% | 2.8µM* | 13% | 4% | 6.3µM*
O=C(CCCC(=O)N/N=C\c1ccccn1)N/N=C\c1ccccn1 | -8% | -2% | 40µM* | -4% | -2%
CCSc1ncc(/C=N/Nc2ccc([N+](=O)[O-])cc2)n1C | 9% | 14% | -9% | 5% | 1%
CN(C)c1ccc(/C=C(\C#N)c2ccccc2)cc1 | 1% | -26% | -10% | ? | -8%
CCCS(=O)(=O)NC(=O)C1(C)CCN(C(=O)c2snnc2C)C1 (centres undefined) | -7% | / | / | / | /
O=C(Nc1ccc(Nc2ccccc2)cc1)c1c(F)c(F)c(F)c(F)c1F | -8% | -22%[1.91 µM] | -15% | / | ?
Cc1ccc(Cl)cc1NC(=O)C(Cc1ccccc1)N1C(=O)C2C3CCC(C3)C2C1=O (centres undefined) | -9% | -20% | 6% | -2% | 79µM*
Cn1c(-c2ccccc2)c(CCO)c2ccccc21 | 27µM* | ? | -22% | ? | -8%
CC(C)NC(=O)c1cc(C2CCCCN2S(=O)(=O)c2ccccc2)on1 (centres undefined) | -8% | / | / | / | /
CC1CN(C(=O)c2cc(F)c(F)cc2Cl)CC(C)O1 (centres undefined) | -7% | / | / | / | /
CCCCN(CC)Cc1ccc(CNC(=S)Nc2c(C)cc(C)cc2C)o1 | 13µM* | 3.2µM* | 45µM* | -7% | 6.3µM*
COc1ccc(C(=O)C2C(c3ccc(-c4ccccc4[N+](=O)[O-])o3)NC(=O)NC2(O)C(F)(F)F)cc1 (centres undefined) | -6% | 23% | -13% | 13µM* | -7%
O=C1CSC(=S)N1c1cccc(O)c1 | -1% | 13µM* | -21% | / | -6%
N#C/C(=C\c1cccc(Oc2ccccc2)c1)C(=O)N1CCOCC1 | ? | -29% | -29% | -1% | -8%
CCCCCC(=O)/C=C/C=C\CCCCCCCC(=O)O | / | 5% | 7% | 0% | 3%
CC(C)C(=O)Nc1nnc(CCc2ccccc2)s1 | -14% | -9% | 6% | / | 23%
Cc1ccc2c(c1)C(c1ccccc1)N(C(=O)c1cccc([N+](=O)[O-])c1)CC(=O)N2 (centres undefined) | -1% | 46% | 6% | / | -8%
CC(=O)N1c2ccc(S(=O)(=O)N3CCCC3)cc2CC1C(=O)Nc1cc(C)cc(C)c1 (centres undefined) | 10% | -25% | 11% | / | -26%
CCn1cc(C(=O)N2CCN(c3ccccc3)CC2)c(=O)c2cc(S(=O)(=O)N3CCOCC3)ccc21 | -9% | 13% | 12% | / | -12%
